Results on seven molecules are retold here after PubChem BioAssay (Tox21).

Assay [1] is described as follows: qHTS assay to identify small molecule agonists of the hypoxia (HIF-1) signaling pathway (AID 1224846; active = well fitted activation curve with a large enough effect in the signal ratio in the repeat runs, not every such curve was filed as active; the % refers to the signal ratio). In a few lines:
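HRE-bla ME-180 cells (beta-lactamase reporter under hypoxia response element) were plated at 2,000 cells/well in medium with 0.5% dialyzed FBS, rested 5 hrs, then given compounds in DMSO for 17 hrs at 37C, 5% CO2. Reporter induction was read with CCF4-AM FRET substrate.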

Assay [2] in a line: qHTS assay to identify small molecule agonists of H2AX - cell viability counter screen (AID 1224847; calls by dose curve;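 note: wild-type CHO-K1 cells; top concentration of the series differs between compounds; nearly all actives have a fitted effect of over 30% in size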). A digest of the protocol:
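CHO-K1 wt, 1000 cells/well, o/n 37C; cpds 15 conc, 3 h 37C, 0.76% DMSO; CellTiter-Glo, 30 min RT, luminescence.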

Assay [3] in a line: qHTS assay to identify small molecule agonists of the estrogen related receptor (ERR) signaling pathway from Tox21 library (AID 1224849; calls by dose curve; note: nearly all actives have a fitted effect of over 15% in size). The conditions noted are these: ERR reporter cell line, ONE-Glo luciferase, 18 h; at 92.4 µM (top of the series) unless noted. In a few lines:
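ERR reporter cell line (NTP) seeded, rested 6 h at 37 C/5% CO2, then pinned with Tox21 compounds in DMSO. After 18 h at 37 C, ONE-Glo luciferase luminescence was read following 30 min at room temperature.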

A short description of assay [4]: qHTS RealTime-Glo MT Cell Viability Assay in HepG2 cells - 24 hour (AID 1224867). Note: nearly all actives have a fitted effect of over 50% in size. In a few lines:
(§1)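 Real-time, nonlytic viability: 600 HepG2 cells/well mixed with NanoLuc enzyme plus prosubstrate; 5 h settle, compound (DMSO) added by pintool; luminescence monitored over 40 h at 37 C.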

A short description of assay [5]: qHTS RealTime-Glo MT Cell Viability Assay in HEK293 cells - 32 hour (AID 1224868). For activity change, negative = cytotoxic: top concentration of the series differs between compounds. Note: nearly all actives have a fitted effect of over 50% in size. Note: potency is the fitted concentration of half-maximal effect. A digest of the protocol: (§2)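 Cells + reagent dispensed (600 cells/well, HEK293) → 5 h at 37 C/5% CO2 → 23 nL compound in DMSO pinned → 40 h at 37 C → luminescence read at 0, 8, 16, 24, 32, 40 h.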
Assay [6] is described as follows: A CellTox Green Cytotoxicity Assay to monitor cytotoxicity in HEK293 cells - 0 hour (AID 1224869). Note: nearly all actives have a fitted effect of over 50% in size. In a few lines:
(§3)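 HEK293 cells premixed with CellTox Green dye were seeded at 600 cells/well and left 5 h at 37 C/5% CO2 before pin transfer of 23 nL compound in DMSO. Fluorescence from dye bound to dead-cell DNA was read during 40 h treatment.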

Assay [7] can be described thus: A CellTox Green Cytotoxicity Assay to monitor cytotoxicity in HEK293 cells - 40 hour (AID 1224871). Note: nearly all actives have a fitted effect of over 45% in size. A digest of the protocol:
as §3

A short description of assay [8]: qHTS RealTime-Glo MT Cell Viability Assay in HEK293 cells - 16 hour (AID 1224872). For activity change, negative = cytotoxicity: top concentration of the series differs between compounds. Note: nearly all actives have a fitted effect of over 50% in size. Note: potency is the fitted concentration of half-maximal effect. In a few lines: as §2
Assay [9] is described as follows: qHTS RealTime-Glo MT Cell Viability Assay in HepG2 cells - 8 hour (AID 1224873). Note: nearly all actives have a fitted effect of over 55% in size. A digest of the protocol: (§4)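 Real-time viability: cells seeded at 600 per well together with NanoLuc and cell-permeant prosubstrate, compounds added after 5 h incubation. Luminescence tracked at 0, 8, 16, 24, 32 and 40 h of exposure.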
Assay [10] in a line: qHTS RealTime-Glo MT Cell Viability Assay in HEK293 cells - 40 hour (AID 1224874). Note: nearly all actives have a fitted effect of over 50% in size. Note: potency is the fitted concentration of half-maximal effect. As to conditions: RealTime-Glo luminescence; max response: hits give low values. In a few lines: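 HEK293 cells mixed with RealTime-Glo reagents (NanoLuc plus cell-permeant prosubstrate) at 600 cells/well, preincubated 5 h at 37 C/5% CO2, then given 23 nL compound in DMSO. Nonlytic luminescence from viable cells was read at 0, 8, 16, 24, 32 and 40 h.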

Assay [11] can be described thus: A CellTox Green Cytotoxicity Assay to monitor cytotoxicity in HEK293 cells - 24 hour (AID 1224875). Note: nearly all actives have a fitted effect of over 45% in size. A digest of the protocol:
as §3

The nature of assay [12]: A CellTox Green Cytotoxicity Assay to monitor cytotoxicity in HepG2 cells - 16 hour (AID 1224876). Note: nearly all actives have a fitted effect of over 45% in size. A digest of the protocol: (§5)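 HepG2 cells were seeded together with the CellTox Green dye at 600 cells/well, left 5 h at 37 C/5% CO2, then given compounds in DMSO. Fluorescence from dye bound to dead-cell DNA was read repeatedly over 40 h of treatment at 37 C.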
Assay [13] in a line: A CellTox Green Cytotoxicity Assay to monitor cytotoxicity in HepG2 cells - 24 hour (AID 1224878). Note: nearly all actives have a fitted effect of over 45% in size. A digest of the protocol:
as §5

The nature of assay [14]: qHTS assay to identify small molecule agonists of the hypoxia (HIF-1) signaling pathway - cell viability counter screen (AID 1224844; calls by dose curve; note: nearly all actives have a fitted effect of over 50% in size). A digest of the protocol: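 HRE-bla ME-180 cells in medium with 0.5% dialyzed FBS were preincubated 5 hrs at 37C, exposed to compounds for 17 hrs, then viability was read as CellTiter-Glo luminescence after 30 min at room temperature, in the reporter wells.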

Assay [15] can be described thus: qHTS assay to identify small molecule agonists of H2AX (AID 1224845; active = well fitted activation curve with a large enough effect in the signal ratio in the repeat runs, not every such curve was filed as active; the % refers to the signal ratio). A digest of the protocol:
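Phospho-H2AX Ser139 measured by HTRF (ex 320 nm; em 665 and 620 nm) after 24 hr antibody incubation. Compounds, 15 concentrations, 0.76% DMSO, were applied to CHO-K1 cells for 3hr at 37C before lysis.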

Assay [16] can be described thus: qHTS RealTime-Glo MT Cell Viability Assay in HepG2 cells - 40 hour (AID 1224870). Note: nearly all actives have a fitted effect of over 50% in size. A digest of the protocol:
as §4

The nature of assay [17]: qHTS RealTime-Glo MT Cell Viability Assay in HepG2 cells - 32 hour (AID 1224877). Note: nearly all actives have a fitted effect of over 55% in size. In a few lines:
as §1

The nature of assay [18]: A CellTox Green Cytotoxicity Assay to monitor cytotoxicity in HepG2 cells - 40 hour (AID 1224879). Note: nearly all actives have a fitted effect of over 40% in size. A digest of the protocol:
as §5

Assay [19] can be described thus: qHTS assay to identify small molecule antagonists of the estrogen related receptor (ERR) signaling pathway from Tox21 library (AID 1224848). Note: nearly all actives have a fitted effect of over 50% in size. In a few lines:
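Reading was by luminescence 30 min after ONE-Glo addition. Before that, ERR cells at 2,000 per well had rested 6 h at 37 C/5% CO2 and then received pin-tooled compounds in DMSO for 18 h at 37 C.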

Values without a mark were called inactive. Records with an inconclusive call do not appear. Calls of active or inactive are those of the source. Unless noted, calls come from the whole dose curve; as a rule, active = well fitted curve in the direction sought with a large enough effect in the repeat runs; inconclusive = weak or mixed curves; inactive = no such curve, though single readings can be large; an effect the other way counts as inactive or inconclusive.
% is set by controls: 0 for no effect and ±100 for the full control effect.

On to `Oc1ccc(CCNCCCCCCNCCc2ccccc2)cc1O`, for which the call in assay [1], in assay [4] and in assay [9] was inactive. Further, the Potency result in assay [2], in assay [6], in [7], in [11], in assay [12] and in assay [13] was “inactive” in each case. Also, the activity change, positive = activation in [3] was -19.4% [at 42.5 µM]. Besides, the Potency is 26.8 µM (active) in assay [5], 23.9 µM (active) in [8] and 23.9 µM (active) in assay [10].
Take `CCCc1nc(C)c2c(=O)[nH]c(-c3cc(S(=O)(=O)N4CCN(CC)CC4)ccc3OCC)nn12`: the Potency result in assay [14], in assay [15], in assay [2], in [5], in assay [16] and in assay [7] was “inactive” each time. Moreover, the Potency entry in [8], in assay [11], in [12], in assay [17], in assay [13] and in assay [18] was “inactive” throughout. In addition, the outcome in [1], in [4] and in assay [9] was inactive.
For the molecule `COc1ccc(/C=C/c2cc(OC)cc(=O)o2)cc1`, the Potency entry in assay [15], in assay [2], in assay [19], in [6], in assay [16] and in assay [7] was “inactive” in each case. Further, the Potency result in assay [11], in assay [12], in assay [17], in assay [13] and in assay [18] was “inactive” in each case. The molecule was called inactive in assay [1], in assay [4] and in [9]. For the same molecule, in assay [3], the activity change, positive = activation was 55.8% [at 42.5 µM] (active). Moreover, the Potency in [5] is 11.2 µM (active); in assay [10], 8.92 µM (active).
Take `CCOCCn1c(N2CCCN(C)CC2)nc2ccccc21`: the Potency result in [14], in [15], in assay [5], in assay [7], in assay [8] and in assay [11] was “inactive” in each case. The Potency result in [12], in assay [17], in assay [13] and in [18] was “inactive” each time. In addition, the result in assay [1], in assay [4] and in assay [9] was inactive. For the same molecule, the max response in assay [10] was -3.4%.
As for `Clc1cccc(C(c2ccc3nc[nH]c3c2)n2ccnc2)c1` (stereo not given), the outcome in assay [1], in [4] and in assay [9] was inactive. In addition, the Potency entry in assay [2], in assay [6], in assay [16], in assay [7], in assay [11] and in assay [12] was “inactive” each time. Further, the Potency result in [17], in assay [13] and in assay [18] was “inactive” each time. In assay [10], the max response is -17.1%.
Regarding `O=C(O)c1ccc2c(c1)nc(C(=O)NC1CCN(C3CC3)CC1)n2Cc1cc(-c2ccc(Cl)s2)on1`, the activity change, negative = cytotoxicity in assay [2] was -8.48% [at 31.6 µM]; in [8], 7.22% [at 15.8 µM]. Also, the activity change, negative = cytotoxic is -0.224% [at 15.8 µM] in [5] and -3.33% [at 15.8 µM] in assay [17]. Besides, the cytotoxicity in assay [6] was -5.57% [at 15.8 µM]; in [13] it was -2.25% [at 15.8 µM]. The figures for the cytotoxicity increase in assay [7], in assay [12] and in assay [18] were -0.224% [at 15.8 µM], -9.11% [at 15.8 µM] and -6.87% [at 15.8 µM], respectively. The viability change, negative = cytotoxic in assay [9] is -2.47% [at 15.8 µM]. In addition, the max response in [10] was -1.71%. Also, the activity change in [11] is 1.12% [at 15.8 µM, hits give high values].
`c1ccc(-c2ccc(-c3ccccc3)cc2)cc1`: the values for the activity change, negative = cytotoxicity in [14], in [2] and in assay [8] were 1.63% [at 15.8 µM], -0.782% [at 31.6 µM] and 0.695% [at 15.8 µM], respectively. In assay [15], the activation (H2AX phosphorylation) is -0.824% [at 31.6 µM]. Besides, in assay [1], the activation was -1.07% [at 15.8 µM]. Also, the activity change, negative = cytotoxic is 0.807% [at 15.8 µM] in [5], 3.84% [at 15.8 µM] in assay [16] and 2.08% [at 15.8 µM] in assay [17]. For the same molecule, the figures for the cytotoxicity in assay [6] and in [13] were -5.7% [at 15.8 µM] and -1.79% [at 15.8 µM], respectively. In addition, the cytotoxicity increase in assay [7] is -4.32% [at 15.8 µM]; in [12], -3.4% [at 15.8 µM]; in assay [18], 1.53% [at 15.8 µM]. The viability change, negative = cytotoxic in assay [9] was 0.239% [at 15.8 µM]. In assay [10], the max response is 0.336%. The activity change in [11] was -5.55% [at 15.8 µM, hits give high values].
